“And” between values parts separate entries of the source, which are not always exact repeats. Equal values may be shown once. The source made the active and inactive calls. The call rests on the fitted dose curve; in most records, active means well fitted activation curve with a large enough effect in the repeat runs; inconclusive means weak or mixed curves; inactive means flat fitted curve, though single readings scatter.
experiment: A CellTox Green Cytotoxicity Assay to monitor cytotoxicity in HEK293 cells - 0 hour (AID 1224869); conditions: CellTox Green fluorescence; series mostly up to 76.8 µM; cytotoxicity: at the top concentration; further: nearly all actives have a fitted effect of over 50% in size
Excerpt: National Center for Advancing Translational Sciences [NCATS]
NIH Chemical Genomics Center [NCGC]
U.S. Environmental Protection Agency [EPA]
National Institutes of Environmental Health Sciences [NIEHS]
National Toxicology Program [NTP]
Cell-based models are critical for drug discovery. Determining the natural cytotoxic effects resulting from test compounds is an essential research activity. A CellTox Green Cytotoxicity Assay to monitor cytotoxicity in real time of continues cell culture during 40 hours of the compound treatment was used to screen Tox21 10K library compounds in Hek293 cells. CellTox Green Cytotoxicity Assay is a nonlytic, homogeneous, biofluorescent method to measure cytotoxicity in cell culture after experimental manipulation. The assay system uses a proprietary asymmetric cyanine dye that is excluded from viable cells but preferentially stains the dead cell's DNA. […] Viable cells produce no appreciable increases in fluorescence. Therefore, the fluorescence signal produced by the binding interaction with dead cell DNA is proportional to cytotoxicity.
The mixture of Hek293 cell suspension and reagents were dispensed at 600cells/6 ul/well in 1536-well tissue culture treated black solid bottom plates using a Multidrop dispenser. After the assay plates were incubated at a 37 C/5% CO2 incubator for 5 hours, 23 nL of compounds dissolved in DMSO, positive and negative controls was transferred to the assay plate by a pintool work station. The plates were incubated at 37 C for 40 hours. The fluorescence intensity were measured at 0h, 8h, 16h, 24h, 32h and 40h time points using ViewLux plate reader during compound treatment.
On the % scale 0 is the no-effect control and ±100 the full control effect; potency means the concentration at half of the fitted maximal effect.

| SMILES | Potency | cytotoxicity |
| --- | --- | --- |
| CCN=c1cc2oc3cc(NCC)c(C)cc3c(-c3ccccc3C(=O)OCC)c-2cc1C | 6.89 µM (active) and 6.92 µM (active) |  |
| O=C1c2c(O)ccc(O)c2C(=O)c2c(NCCNCCO)ccc(NCCNCCO)c21 |  | -36.9% [at 35.3 µM] (inactive) |
| Cc1cccc(C)c1NC(=O)CN1CCN(CCCC(c2ccc(F)cc2)c2ccc(F)cc2)CC1 |  | 0.563% [at 35.3 µM] (inactive) |
| c1cc2c3c(c1)ccc1cccc(c13)C2 |  | 0.428% (inactive) |
| Nc1ccc2cc3ccc(N)cc3nc2c1 | 38.9 µM (active) and 21.3 µM (active) |  |
| CNCC[C@H](Oc1cccc2ccccc12)c1cccs1 |  | -0.145% [at 35.3 µM] (inactive) |
| O=C(O)CCn1c2c(c3ccccc31)C[C@H](NS(=O)(=O)c1ccc(F)cc1)CC2 |  | 1.88% [at 35.3 µM] (inactive) |
| [O]=[Zr] |  | -1.81% (inactive) |
| Cc1oc(-c2ccccc2)nc1CCOc1ccc(C[C@H](Nc2ccccc2C(=O)c2ccccc2)C(=O)O)cc1 |  | 0.0273% (inactive) |
| CCCOc1sc(C(=O)N2CCC(c3cc(CN)ccc3F)CC2)c(C)c1Br |  | 1.29% (inactive) |
| CCN(CC)CCSC(=O)C(c1ccccc1)c1ccccc1 |  | 0.479% [at 35.3 µM] (inactive) |
| CCCCCCS |  | 1.05% (inactive) |
| CCNc1nc(NC(C)CC)nc(OC)n1 (stereo not given) |  | -1.23% (inactive) |
| Cc1cc(=O)[nH]c(=O)[nH]1 |  | -3.08% (inactive) |
| C1CC(COCC2CO2)CCC1COCC1CO1 (stereo not given) |  | 2.08% (inactive) |
| C[C@@H]1CC[C@H]2C(C)(C)[C@H]3C[C@@]12CC[C@@]3(C)O |  | 1.25% (inactive) |
| CCc1c(Br)c(Br)c(Br)c(Br)c1Br |  | 0.155% (inactive) |
| S=P(N1CC1)(N1CC1)N1CC1 |  | -4.02% (inactive) |
| Clc1cc(Cl)c(-c2c(Cl)c(Cl)cc(Cl)c2Cl)cc1Cl |  | -1.23% [at 35.3 µM] (inactive) |
| CCOC(=O)CN |  | 0.964% (inactive) |

| SMILES | Potency | cytotoxicity |
| --- | --- | --- |
| NC1(c2ccc(-c3nc4ccn5c(=O)[nH]nc5c4cc3-c3ccccc3)cc2)CCC1 |  | -0.225% [at 35.3 µM] (inactive) |
| CCCCCCCC(OC)OC |  | 8.64% [at 35.3 µM] (inactive) |
| SCCCCCCCCS |  | 1.22% (inactive) |
| C=C1C(C)(C)[C@@]2(Cl)C(Cl)[C@]1(Cl)C(Cl)(Cl)C2(Cl)Cl (stereo not given in full) |  | 2.86% (inactive) |
| Brc1ccccn1 |  | -5.37% (inactive) |
| CCOC(=O)COc1ccc(C)cc1 |  | -0.265% (inactive) |
| CCCCCCCC(C)=O |  | 0.666% (inactive) |
| C[n+]1c2cc(N)ccc2cc2ccc(N)cc21 (tested in a mixture with another compound) | 23.9 µM (active) |  |
| O=C(Nc1ccc(Cl)cc1)Nc1ccc(Cl)c(C(F)(F)F)c1 |  | 10.5% [at 35.3 µM] (inactive) |
| CC(C)(c1cc(Br)c(O)c(Br)c1)c1cc(Br)c(O)c(Br)c1 | inactive |  |
| CCCCCCCCCCCCCCCC |  | -0.624% (inactive) |
| CC1=CP(=O)(c2ccccc2)CC1 (stereo not given) |  | -5.21% (inactive) |
| CCN(CC)CCOc1ccc(C(O)(Cc2ccc(Cl)cc2)c2ccc(C)cc2)cc1 (stereo not given) |  | -6.36% [at 35.3 µM] (inactive) |
| CCCCCCOc1ccc(O)cc1 |  | -12.6% (inactive) |
| CN(C)CCN1CCOCC1 |  | -0.862% (inactive) |
| CO[Si](CCCNCCNCCN)(OC)OC |  | -0.188% (inactive) |
| O=C(O)CCCCCCC(=O)O |  | -0.728% (inactive) |
| CN1[C@@H]2CC[C@H]1CC(OC(=O)C(CO)c1ccccc1)C2 (stereo not given in full) | inactive |  |
| O=c1cccc[nH]1 |  | -3.66% (inactive) |
| CCN=C1C=CC(=C(c2ccc(N(CC)CC)cc2)c2ccc(N(CC)CC)cc2)c2ccccc21 |  | -13.6% (inactive) |

From PubChem BioAssay (Tox21)
